From PubChem BioAssay (NCI)
About 83,000 compounds went through this panel and 20% of them were active in at least one assay; those are over-represented in the sample as a whole.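 Values shown are percent growth following 48 h exposure of cells in 96-well plates to a single concentration of compound; below 10 was considered active.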 Values without a mark were called inactive. Calls of active or inactive are those of the source.

Each compound was assayed on HL-60(TB) leukemia (assay: NCI-60 one-dose screen, 48 h (100 = growth as untreated, 0 = no growth, -100 = all killed)). Details: 10 µM unless noted.

How did the growth turn out when `C=C(CNCCc1ccc(O)cc1)[C@@H]1CC[C@]2(CO)CC[C@]3(C)[C@H](CC[C@@H]4[C@@]5(C)CCC(NCCO)C(C)(C)[C@@H]5CC[C@]43C)[C@@H]12` (stereo partly drawn) was run?
Its growth is -46.4% (active).

For `O=C1CSC(=S)N1Cc1cccnc1`, which growth is on record?
Its growth is 13.8%.

How did the growth turn out when `CCc1cc2c(c3ccc(C(=O)CBr)cc13)CCCC2` was run?
Its growth is 97.7%.
